Source: PubChem BioAssay
JMJD2E inh: inhibitors of human JMJD2E histone demethylase; JMJD2E catalytic domain, FDH-coupled NADH fluorescence (FDH is formaldehyde dehydrogenase); Potency, µM (highest dose often 57.1 µM), for inactives: at the top dose activity change, negative = inhibition, most hits filed as inhibitors; 230,000 compounds, 1.6% hits; AID 2147; active means well fitted inhibition curve with a large enough effect, not every such curve was filed as active; inconclusive means small, poorly fitted or top-dose-only effect, or another doubt; inactive means no such curve, though single readings can be large or run the other way;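 further: 0% = wells with enzyme and -100% = buffer wells without enzyme; nearly all actives have a fitted effect of over 50% in size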
Target sequence (B2RXH2 1-337 limits assumed): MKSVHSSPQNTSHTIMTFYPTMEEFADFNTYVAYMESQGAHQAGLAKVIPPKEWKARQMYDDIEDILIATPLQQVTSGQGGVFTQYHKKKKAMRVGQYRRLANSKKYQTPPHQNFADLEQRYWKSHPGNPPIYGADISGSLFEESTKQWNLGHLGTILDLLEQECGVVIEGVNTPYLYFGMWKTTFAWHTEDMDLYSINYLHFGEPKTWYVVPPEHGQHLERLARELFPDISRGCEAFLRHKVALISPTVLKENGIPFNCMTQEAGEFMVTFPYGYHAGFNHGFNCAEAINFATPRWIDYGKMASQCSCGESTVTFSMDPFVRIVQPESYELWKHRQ
ALDH1A1 inh: inhibitors of human aldehyde dehydrogenase 1A1 | P00352 | Purified ALDH1A1, NADH fluorescence, propionaldehyde substrate | Potency, µM (top dose mostly 75.3 µM), without a hit: at the top dose activity, negative = inhibition, most hits filed as inhibitors | 220,000 compounds, 7.3% hits | AID 1030; active means well fitted inhibition curve with a large enough effect, not every such curve was filed as active; inconclusive means small, poorly fitted or top-dose-only effect, or another doubt; inactive means no such curve, though single readings can be large or run the other way;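 further: plate controls were no enzyme wells and a reference inhibitor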
Tau fibril ThT: inhibitors of human tau fibril formation, thioflavin T binding; recombinant tau K18 P301L, heparin-induced fibrillization, ThT fluorescence; Potency, µM (highest dose often 57.4 µM), inactives show top-dose activity, negative = inhibition, most hits filed as inhibitors; 270,000 compounds, 2.1% hits; AID 1460; further: nearly all actives have a fitted effect of over 55% in size
Target sequence (P10636 561-689 P618L limits assumed): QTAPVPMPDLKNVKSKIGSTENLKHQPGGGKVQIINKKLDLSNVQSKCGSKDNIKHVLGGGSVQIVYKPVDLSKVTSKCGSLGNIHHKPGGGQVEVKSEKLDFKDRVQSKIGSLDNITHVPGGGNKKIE
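ThT emission at 510 nm, taken 1 hr after adding 30 uM dye, quantifies aggregates formed when 20 uM heparin acts on human tau K18 P301L for 6 hr at 37 C.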
Tau FP inhib: blocks human tau fibril formation measured by polarization; Potency, µM (highest dose often 57.7 µM), without a hit: at the top dose activity, negative = inhibition, actives largely listed as inhibitors; K18 P301L tau heparin fibrillization, Alexa594 FP, 6 h; 280,000 compounds, 0.39% hits; further: nearly all actives have a fitted effect of over 55% in size
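Recombinant K18 P301L […], labeled with Alexa 594 at 0.24 uM over 15 uM unlabeled; heparin inducer 20 uM final; 37 C, 6 hr; FP endpoint.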
HPGD inh: blocks human HPGD enzyme activity. 150,000 compounds, 4.3% hits. purified HPGD, NADH fluorescence kinetic, PGE2 substrate. P15428. Potency, µM, without a hit: at the top dose activity change, negative = inhibition, hits mostly inhibitors; active means well fitted inhibition curve with a large enough effect, not every such curve was filed as active; inconclusive means small, poorly fitted or top-dose-only effect, or another doubt; inactive means no such curve, though single readings can be large or run the other way
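NADH formation kinetics: reaction with 30 uM PGE2 and 1 mM NAD+ (final), 20 nM enzyme, Tris-HCl pH 8 with Tween 20, after 15 min compound preincubation at room temperature. Fluorescence change, last versus first of five reads.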
Tau fluor cs: counter-screen for tau fibril formation inhibitors | 280,000 compounds, 0.93% hits | tau K18 P301L Alexa594 fluorescence, heparin fibrillization | AID 1463 | Potency, µM (doses to about 57.7 µM), for the others: top-dose activity change, negative = decrease; further: nearly all actives have a fitted effect of over 55% in size
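Human tau K18 P301L (15 uM unlabeled, 0.24 uM Alexa 594-labeled) in 100 mM sodium acetate pH 7 with 20 uM heparin, 6 hr at 37 C. ThT 30 uM added, 1 hr ambient; Alexa 594 FP and total fluorescence read at 555/632 nm.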
* hit, by the source's call; ? = inconclusive; . = not tested or not shown; [ ] = dose if it differs, or a comment. Shown are actives, neighbours in structure and some others; about 9.9% of the full set was active somewhere. Unless noted, the call rests on the fitted dose curve; in most records, active means well fitted curve in the direction sought with a large enough effect; inconclusive means small, poorly fitted or top-dose-only effect, or another doubt; inactive means no such curve, though single readings can be large; an effect the other way counts as inactive or inconclusive. Unless noted, on the % scale 0 is the no-effect control and ±100 the full control effect; potency means the concentration at half of the fitted maximal effect.

SMILES | JMJD2E inh | ALDH1A1 inh | Tau fibril ThT | Tau FP inhib | HPGD inh | Tau fluor cs
O=C1C(NS(=O)(=O)c2ccccc2)=C(N2CCN(c3ccc(F)cc3)CC2)C(=O)c2ccccc21 | -5% | . | 6.3µM* | -12% | . | 10µM*[quencher]
COc1ccc(CN2CCN(C(=O)C3CC(=O)N(C4CCCCCC4)C3)CC2)c(OC)c1OC (stereo unspecified) | 6% | 20µM* | -20% | -1% | -1% | -9%
CCC(CC)C(=O)c1c[nH]c(C(=O)O)c1 | 5% | 8% | 2% | -2% | . | 1%
CC(C)Sc1nc(-c2ccccc2)cc(=O)[nH]1 | 0% | 20µM* | 1% | -1% | -30% | 5%
CC(C)c1nc(-c2ccc([N+](=O)[O-])cc2)cs1 | 3% | -5% | -6% | 0% | -14% | -6%
CCN1C(=O)c2ccccc2S(=O)c2ccc(C(=O)N3CCCCCC3)cc21 (stereo unspecified) | 1% | ? | -5% | 7% | -14% | -1%
CCCCN=C1NN=C(c2ccc(C)c(C)c2)CS1 | ? | 20µM* | ? | -1% | . | -22%
CC(=O)Nc1ccc(C2Nc3c(C)cc(C)cc3-c3cc(C)nn32)cc1 (stereo unspecified) | . | . | -13% | 4% | . | ?
Cc1nc2ccccn2c1-c1csc(NCc2ccco2)n1 | ? | 22µM* | ? | -11% | ? | -17%
CCc1nnc(NC(=O)c2ccc(OC)cc2OC)s1 | -6% | 7.9µM* | -5% | 4% | -11% | -2%
CCCCn1c(SCC(=O)c2ccccc2)nc2sc3c(c2c1=O)CCCC3 | . | . | -3% | -6% | . | -3%
O=C1c2cccc(O)c2C(=O)c2c(O[C@@H]3O[C@H](CO)[C@@H](O)[C@H](O)[C@@H]3O)cccc21 | . | 9%[13.5 µM] | . | . | -3% | .
COc1ccc(NC(=O)CSc2nnc(-c3cccs3)o2)cc1 | . | . | -7% | -8% | . | -11%
CCOC(=O)/C(=C\Nc1ccccc1C(F)(F)F)Sc1ncc(C(F)(F)F)cc1Cl | 2% | -15% | -2% | -18% | -18% | -4%
COc1ccc(C(=O)NCCc2sc(-c3ccc(Cl)cc3)nc2C)c(OC)c1 | . | . | ? | 6% | . | -13%
O=S(=O)(c1ccc(F)cc1)N1CN(Cc2ccco2)c2nc3ccccc3nc21 | ? | ? | 32µM* | ? | ? | ?
O=C(CCCCCNC(=S)Nc1ccccc1)C[N+](=O)[O-] | 7% | 3.5µM* | ? | -3% | . | -13%
COc1ccc2[nH]cc(CCNC(=O)Nc3cc(C)cc(C)c3)c2c1 | . | . | -17% | 12% | . | ?
Cc1ccc(-n2ncc3c(NCC4CCCO4)ncnc32)c(C)c1 (stereo unspecified) | -11% | -11% | 4% | 0% | 2.2µM* | 10%
CCC(=O)NNC(=S)NC(=O)c1ccc(C)cc1 | 3% | 20µM* | -10% | -2% | . | 4%
Cn1c(N)c(C(=O)Nc2c(Cl)cccc2Cl)sc1=S | 6% | . | -11% | ? | . | -28%
CC1Cc2ccccc2N1C(=O)CSc1nc2ccc(NC(=O)COc3ccccc3)cc2s1 (stereo unspecified) | . | . | -6% | ? | . | -23%
Cc1ccc(-n2nc(C)c3c2OC(N)=C(C#N)C3c2ccco2)cc1 (stereo unspecified) | -21% | 1.6µM* | 25µM* | -11% | ? | ?
O=C(NC(=S)Nc1cc(S(=O)(=O)N2CCOCC2)ccc1N1CCOCC1)c1ccco1 | -9% | 7% | 5% | 1% | . | -7%
CCN(CC)c1ccc(/C=N\NC(=O)c2cccc3cc[nH]c23)cc1 | ? | . | 6.3µM* | -4% | . | 14µM*[quencher]
COc1ccc(CCNC(=O)CN(c2ccccc2)S(=O)(=O)N(C)C)cc1OC | . | . | -2% | 11% | . | 4%
Cc1cccc(N2CCN(C(=S)c3ccc(-c4ccccc4[N+](=O)[O-])o3)CC2)c1 | -3% | ? | ? | 15% | -22% | ?
CCN(CC)S(=O)(=O)c1cccc(-c2n[nH]c(=S)n2C(C)COC)c1 (stereo unspecified) | -15% | -4% | -9% | 1% | . | -9%
O=C(NC1CCCCCC1)C1CCN(C(=O)N2CCOc3ccccc32)CC1 | . | . | 11% | ? | . | 7.1µM*[quencher]
